“And” between values parts separate entries of the source, which are not always exact repeats. Identical values can stand only once. Among all 40,000 compounds or so, about 1,400 (3.5%) were called active.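 The calls were made as follows: active = any of four per-well response measures lying three or more SD from its plate-wide compound average, in either direction; inactive = the rest, inconclusive results apart.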 Only a selection was taken, and actives are over-represented in it overall.
These compounds were tested against Voltage-dependent calcium channel gamma-2 subunit (Mus musculus) + Glutamate receptor 2 (Rattus norvegicus) (UniProt O88602+P19491) (assay: AMPAR-TARP gamma-2 complex positive or negative modulation – cell-based, membrane potential dye, primary screen (AID 1259245)). Conditions: HEK293 GluA2+stargazin, membrane potential dye (FDSS), glutamate EC50, at 30 µM, hits were called plate by plate, in both directions; compound max-min signal: compound-alone response (agonism); glutamate slope, % of max: measured here: glutamate response slope, % max.
Sequence of Voltage-dependent calcium channel gamma-2 subunit (Mus musculus) + Glutamate receptor 2 (Rattus norvegicus) (O88602 whole entry, looked up): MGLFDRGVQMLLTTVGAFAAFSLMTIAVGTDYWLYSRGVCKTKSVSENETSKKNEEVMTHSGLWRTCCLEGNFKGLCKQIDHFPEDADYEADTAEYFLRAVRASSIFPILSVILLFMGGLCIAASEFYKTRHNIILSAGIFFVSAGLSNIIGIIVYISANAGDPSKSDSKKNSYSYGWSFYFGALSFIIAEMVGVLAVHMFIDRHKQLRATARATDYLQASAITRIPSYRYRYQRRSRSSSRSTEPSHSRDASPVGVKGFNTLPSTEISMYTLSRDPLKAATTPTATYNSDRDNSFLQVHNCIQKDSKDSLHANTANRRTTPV
Sequence of Voltage-dependent calcium channel gamma-2 subunit (Mus musculus) + Glutamate receptor 2 (Rattus norvegicus) (P19491 whole entry, looked up): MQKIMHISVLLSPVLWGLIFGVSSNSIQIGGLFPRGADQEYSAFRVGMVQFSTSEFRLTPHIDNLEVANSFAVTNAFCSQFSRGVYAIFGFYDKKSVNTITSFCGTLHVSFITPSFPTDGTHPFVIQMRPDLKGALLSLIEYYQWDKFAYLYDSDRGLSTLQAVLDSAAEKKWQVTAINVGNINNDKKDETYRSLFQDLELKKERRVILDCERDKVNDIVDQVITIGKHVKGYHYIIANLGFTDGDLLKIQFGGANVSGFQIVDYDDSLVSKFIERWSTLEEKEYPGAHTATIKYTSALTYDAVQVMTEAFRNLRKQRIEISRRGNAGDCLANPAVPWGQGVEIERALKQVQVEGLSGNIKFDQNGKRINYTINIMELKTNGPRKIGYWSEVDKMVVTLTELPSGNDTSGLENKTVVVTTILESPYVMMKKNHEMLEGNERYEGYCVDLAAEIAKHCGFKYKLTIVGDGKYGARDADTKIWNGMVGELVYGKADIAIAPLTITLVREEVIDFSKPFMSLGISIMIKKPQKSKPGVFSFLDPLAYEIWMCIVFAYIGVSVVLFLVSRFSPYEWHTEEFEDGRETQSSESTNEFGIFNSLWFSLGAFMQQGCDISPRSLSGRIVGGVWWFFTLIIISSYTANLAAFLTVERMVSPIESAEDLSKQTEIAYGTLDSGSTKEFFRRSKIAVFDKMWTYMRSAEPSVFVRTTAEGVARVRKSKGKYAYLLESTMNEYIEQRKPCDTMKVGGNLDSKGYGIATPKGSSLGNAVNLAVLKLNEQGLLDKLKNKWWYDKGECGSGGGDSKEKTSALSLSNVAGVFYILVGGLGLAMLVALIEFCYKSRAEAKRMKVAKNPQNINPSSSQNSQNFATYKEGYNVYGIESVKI

Compound	compound max-min signal	glutamate response, % of max	glutamate slope, % of max
Cc1cc(C)c2c(n1)nn1c(NCC(C)C)cc(C)nc21	0.313	35.7% (active)	52.5%
O=C(Nc1ccc([N+](=O)[O-])cc1Br)c1ccncc1	0.216	21.7% (active)	38.8%
Cc1ccc([N+](=O)[O-])cc1NC(=O)C(=O)NCC(c1cccs1)N(C)C (configuration not stated)	0.155	57.6% (inactive)	83.7%
O=S(=O)(Cc1ccc(Cl)cc1)c1ccc(NCc2ccccc2)nn1	0.0863	49.2% (inactive)	64.8%
Cc1ccc(-n2ncc3c(=O)n(CC(=O)N4CCc5ccccc54)cnc32)cc1C	0.12	54.7% (inactive)	80.7%
COCCNC(=O)Cn1cc(-c2nnc(C)o2)c2ccccc21	0.0888	38.9% (inactive)	57.5%
O=C(CCSc1ccccc1)NCC1(c2cccs2)CCOCC1	0.0983	28% (inactive)	50.4%
Cc1cc(S(=O)(=O)NCCn2nc(-c3ccc(F)cc3)ccc2=O)ccc1F	0.0676	28.5% (inactive)	55.6%
CCCOc1ccc(N2CCN(C(=O)COc3ccc4ccccc4c3)CC2)nn1	0.0411	42.7% (inactive)	61.1%
CCOC(=O)c1ccc(-n2c(C)c(C)n3c4c(=O)n(CC)c(=O)n(C)c4nc23)cc1	0.126	48.1% (inactive)	62.4%
COCc1cnc2c(c1SCc1ccc(Br)cc1)c(=O)n(C)c(=O)n2C	0.0342	27% (inactive)	47.1%
CCSc1ccccc1C(=O)NCC(O)(c1ccccc1)C1CC1 (configuration not stated)	0.0554	28.7% (active)	57.8%
Cc1cc(C(=O)O)c2cccc(Cl)c2n1	0.0395 and 0.0789	80.9% (inactive) and 28.3% (inactive)	99.3% and 46.1%
COc1cc(OC)cc(C(=O)Nc2nnc(-c3cc(OC)c(OC)c(OC)c3)o2)c1	0.259	56.5% (active)	83.8%
O=S(=O)(c1ccc(F)cc1F)N1CCN(c2ccc(-c3cccs3)nn2)CC1	0.0403	12.3% (inactive)	30.1%
CCC(C)c1ccccc1OCC(O)CN (configuration not stated)	0.0631	21.1% (inactive)	39.8%
COc1ccc(NC(=O)CSc2nccn(-c3cccc(F)c3)c2=O)cc1Cl	0.114	29.6% (inactive)	46.8%
Cc1ccc(C(=O)CSc2nccn(-c3ccc(Cl)cc3)c2=O)c(C)c1	0.0972	25.5% (inactive)	43.4%
CN1CCc2c(sc(NC(=O)c3ccc(Br)cc3)c2-c2nc3ccccc3s2)C1	0.139	53.9% (inactive)	74%
O=C(/C=C/c1cccs1)NCC1CCN(C(=O)COc2ccccc2)CC1	0.0649	42% (inactive)	61.3%
CCCC(CCC)C(=O)N1CCN(c2ncnc3c2nnn3-c2ccc(OC)cc2)CC1	0.0796	50.3% (inactive)	57.2%
CS(=O)(=O)N1CCCCC1C(=O)Nc1nc(-c2ccccn2)cs1 (configuration not stated)	0.116	43% (inactive)	58.9%
CCOc1ccc(-c2ccc(=O)n(CCCC(=O)Nc3cc(Cl)ccc3OC)n2)cc1	0.0223	14.7% (inactive)	28.2%
CCC(C)NC(=O)/C=C/c1cc(OC)ccc1OC (configuration not stated)	0.0444 and 0.0831	100% (inactive) and 35.1% (inactive)	112% and 48.5%

— PubChem BioAssay AID1259245 (Vanderbilt High Throughput Screening Facility, 2017)
